{"source": "PubChem BioAssay (NCATS)", "note": "Values without a mark were called inactive. Inconclusive results are not listed. A call without a number means that no potency is given here. The source made the active and inactive calls. Unless noted, calls come from the whole dose curve; as a rule, active = well fitted curve in the direction sought with a large enough effect; inconclusive = small, poorly fitted or top-dose-only effect, or effect the other way, or another doubt; inactive = no such curve, though single readings can be large or run the other way.", "data": [{"test_system": "not listed separately", "assay": "Inducers of the Endoplasmic Reticulum Stress Response (ERSR) in human glioma: Validation (AID 504836)", "conditions": "human glioma cells, ER stress response reporter; series mostly up to 38.3 µM", "how_it_was_run": "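ERSR induction read as luciferase luminescence (Bright-Glo, 10 min at room temperature) in stably transfected human U87-MG glioma cells exposed to compounds for 16 h, using GRP78 as sensor.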", "values": [{"smiles": "Nc1ccc(-c2nc3ccc(-c4nc5ccc(N)cc5[nH]4)cc3[nH]2)cc1", "outcome": "inactive"}, {"smiles": "O=C1C2C=CC=CC2=NC(=S)N1CCN1CCC(=C(c2ccc(F)cc2)c2ccc(F)cc2)CC1", "note": "(stereo not drawn)", "outcome": "inactive"}, {"smiles": "CC(=O)[C@H]1CCC2C3CC=C4C[C@@H](OS(=O)(=O)O)CC[C@]4(C)C3CC[C@@]21C", "note": "(stereo partly drawn)", "outcome": "inactive"}, {"smiles": "CCCCCCCCCCCCCCCCCCNC(=O)OCC(COP(=O)([O-])OCC[n+]1ccsc1)OC", "note": "(stereo not drawn)", "outcome": "inactive"}, {"smiles": "COc1ccc(-c2ccc(N)[n+](CCCC(=O)O)n2)cc1", "outcome": "inactive"}, {"smiles": "COc1cccc(OC)c1OCCNCC1COc2ccccc2O1", "note": "(stereo not drawn)", "outcome": "inactive"}, {"smiles": "O=C(O)[C@@H]1C[C@H](C(=O)O)N1", "outcome": "inactive"}, {"smiles": "CCCOC(=O)c1c(-c2ccccc2)nc(CC)c(C(=O)SCC)c1CCC", "outcome": "inactive"}, {"smiles": "Cc1cccc(C)c1OCC(N)C(C)C", "note": "(stereo not drawn)", "outcome": "inactive"}, {"smiles": "CC1(C)CCC2=C(O1)c1ccccc1C(=O)C2=O", "outcome": "inactive"}, {"smiles": "c1ccc(-c2ccccn2)nc1", "outcome": "inactive"}, {"smiles": "CC(C)(C)c1onc(OCP(=O)(O)O)c1CC(N)C(=O)O", "note": "(stereo not drawn)", "outcome": "inactive"}, {"smiles": "Cc1ccc(C(=O)O[C@H](C(=O)O)[C@@H](OC(=O)c2ccc(C)cc2)C(=O)O)cc1", "note": "(tested in a mixture with another compound)", "outcome": "inactive"}, {"smiles": "CC1CN(S(=O)(=O)c2cccc3cnccc23)CCN1", "note": "(stereo not drawn)", "outcome": "inactive"}, {"smiles": "NC(=O)c1ccccc1", "outcome": "inactive"}, {"smiles": "O=c1onc2n1-c1cc(Br)ccc1OC2", "outcome": "inactive"}, {"smiles": "N#C/C(=C\\c1ccc(O)c(O)c1)C(=O)Nc1ccccc1", "outcome": "inactive"}, {"smiles": "O=C1O/C(=C/Br)CCC1c1cccc2ccccc12", "note": "(stereo not drawn)", "outcome": "inactive"}, {"smiles": "N[C@@H](Cc1cnc[nH]1)C(=O)O", "outcome": "inactive"}, {"smiles": "COC(=O)c1c(C)[nH]c(C)c1C(=O)c1ccccc1Cc1ccccc1", "outcome": "inactive"}, {"smiles": "CCCCCC(O)CCCC(=O)O", "note": "(stereo not drawn)", "outcome": "inactive"}, {"smiles": "N=C(N)c1ccccc1", "outcome": "inactive"}, {"smiles": "CCCCC/C=C\\CC(O)/C=C/c1cccc(CC(O)CCCCO)n1", "note": "(stereo not drawn)", "outcome": "inactive"}, {"smiles": "OC[C@H]1O[C@@H](n2cnc3cncnc32)[C@H](O)[C@@H]1O", "outcome": "inactive"}, {"smiles": "N[C@@H](CCCC(=O)O)C(=O)O", "outcome": "inactive"}, {"smiles": "CSC(N)=NCCC[C@H](N)C(=O)O", "outcome": "inactive"}, {"smiles": "O=C(O)CC1CCCc2ccccc2C1O", "note": "(stereo not drawn)", "outcome": "inactive"}, {"smiles": "Nc1ccc(CCNc2ncnc3c2ncn3C2OC(CO)C(O)C2O)cc1", "note": "(stereo not drawn)", "outcome": "inactive"}, {"smiles": "NC(N)=NC(N)=Nc1cccc(Cl)c1", "outcome": "inactive"}, {"smiles": "CCCCS(=N)(=O)CC[C@H](N)C(=O)O", "note": "(stereo partly drawn)", "outcome": "inactive"}, {"smiles": "CCCN(CCc1ccccc1)C1CCc2c(O)cccc2C1", "note": "(stereo not drawn)", "outcome": "inactive"}, {"smiles": "CN1C2CCC1CC(OC(=O)C(O)c1ccccc1)C2", "note": "(stereo not drawn)", "outcome": "inactive"}, {"smiles": "CN1CCC[C@H]1c1cccnc1", "outcome": "inactive"}, {"smiles": "NC(CCCP(=O)(O)O)C(=O)O", "note": "(stereo not drawn)", "outcome": "inactive"}, {"smiles": "NC1(C(=O)O)CCc2cc(C(=O)O)ccc21", "note": "(stereo not drawn)", "outcome": "inactive"}, {"smiles": "C[C@@H](NCCc1ccc(O)cc1)[C@@H](O)c1ccc(O)cc1", "outcome": "inactive"}, {"smiles": "CCCc1c(-c2ccc(O)cc2)nn(-c2ccc(O)cc2)c1-c1ccc(O)cc1", "outcome": "inactive"}, {"smiles": "CC1CCN=C(N)S1", "note": "(stereo not drawn)", "outcome": "inactive"}, {"smiles": "CCCCCCCCCCCCCCSCC(=O)O", "outcome": "inactive"}, {"smiles": "OCC1O[C@H](O)C(Cl)C(O)C1O", "note": "(stereo partly drawn)", "outcome": "inactive"}]}, {"target": "Bile acid receptor (Homo sapiens) (UniProt Q96RI1)", "sequence (Q96RI1 whole entry, looked up)": "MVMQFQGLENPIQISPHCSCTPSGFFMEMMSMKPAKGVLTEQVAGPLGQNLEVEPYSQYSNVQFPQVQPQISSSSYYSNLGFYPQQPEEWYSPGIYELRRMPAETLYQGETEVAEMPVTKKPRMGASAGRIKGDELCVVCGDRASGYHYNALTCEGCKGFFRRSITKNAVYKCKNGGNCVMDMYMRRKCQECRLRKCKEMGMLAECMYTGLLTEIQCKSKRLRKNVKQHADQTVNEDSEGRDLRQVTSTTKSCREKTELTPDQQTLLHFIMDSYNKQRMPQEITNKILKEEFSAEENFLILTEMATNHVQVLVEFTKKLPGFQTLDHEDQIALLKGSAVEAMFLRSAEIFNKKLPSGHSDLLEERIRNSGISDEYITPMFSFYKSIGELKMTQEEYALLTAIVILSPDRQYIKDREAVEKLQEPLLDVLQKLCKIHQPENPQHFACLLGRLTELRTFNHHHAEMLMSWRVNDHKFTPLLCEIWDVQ", "assay": "qHTS assay for small molecule agonists of farnesoid X receptor signaling (AID 588527; calls by dose curve)", "conditions": "HEK293T FXR-UAS-bla, beta-lactamase ratio, 16 h; activation: hits give high values", "how_it_was_run": "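Quantitative HTS used FXR-UAS-bla HEK293T cells with 16 h compound incubation at 37 C. EC50 values came from concentration-response curves normalized to chenodeoxycholic acid.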", "units": {"activation": "%"}, "values": [{"smiles": "NC(=O)c1ccccc1", "activation": 0.288}, {"smiles": "CCCc1c(-c2ccc(O)cc2)nn(-c2ccc(O)cc2)c1-c1ccc(O)cc1", "activation": 1.37}, {"smiles": "CCCCCCCCCCCCCCSCC(=O)O", "activation": 0.99}]}, {"test_system": "not listed separately", "assay": "qHTS for Inhibitors of the Functional Ribonucleoprotein Complex (vRNP) of Lassa (LASV) Arenavirus: LASV Primary Screen - GLuc reporter signal (AID 1347082; calls by dose curve; tested in HEK293 reporter line; note: nearly all actives have a fitted effect of over 60% in size)", "conditions": "LASV minigenome vRNP, Gaussia luciferase reporter; series mostly up to 57.5 µM", "values": [{"smiles": "Nc1ccc(-c2nc3ccc(-c4nc5ccc(N)cc5[nH]4)cc3[nH]2)cc1", "Potency": "inactive"}, {"smiles": "O=C1C2C=CC=CC2=NC(=S)N1CCN1CCC(=C(c2ccc(F)cc2)c2ccc(F)cc2)CC1", "note": "(stereo not drawn)", "Potency": "inactive"}, {"smiles": "CC(=O)[C@H]1CCC2C3CC=C4C[C@@H](OS(=O)(=O)O)CC[C@]4(C)C3CC[C@@]21C", "note": "(stereo partly drawn)", "Potency": "inactive"}, {"smiles": "CCCCCCCCCCCCCCCCCCNC(=O)OCC(COP(=O)([O-])OCC[n+]1ccsc1)OC", "note": "(stereo not drawn)", "Potency": "inactive"}, {"smiles": "COc1ccc(-c2ccc(N)[n+](CCCC(=O)O)n2)cc1", "Potency": "inactive"}, {"smiles": "COc1cccc(OC)c1OCCNCC1COc2ccccc2O1", "note": "(stereo not drawn)", "Potency": "inactive"}, {"smiles": "O=C(O)[C@@H]1C[C@H](C(=O)O)N1", "Potency": "inactive"}, {"smiles": "CCCOC(=O)c1c(-c2ccccc2)nc(CC)c(C(=O)SCC)c1CCC", "Potency": "inactive"}, {"smiles": "Cc1cccc(C)c1OCC(N)C(C)C", "note": "(stereo not drawn)", "Potency": "inactive"}, {"smiles": "CC1(C)CCC2=C(O1)c1ccccc1C(=O)C2=O", "Potency": "inactive"}, {"smiles": "c1ccc(-c2ccccn2)nc1", "Potency": "inactive"}, {"smiles": "CC(C)(C)c1onc(OCP(=O)(O)O)c1CC(N)C(=O)O", "note": "(stereo not drawn)", "Potency": "inactive"}, {"smiles": "Cc1ccc(C(=O)O[C@H](C(=O)O)[C@@H](OC(=O)c2ccc(C)cc2)C(=O)O)cc1", "note": "(tested in a mixture with another compound)", "Potency": "inactive"}, {"smiles": "CC1CN(S(=O)(=O)c2cccc3cnccc23)CCN1", "note": "(stereo not drawn)", "Potency": "inactive"}, {"smiles": "NC(=O)c1ccccc1", "Potency": "inactive"}, {"smiles": "O=c1onc2n1-c1cc(Br)ccc1OC2", "Potency": "inactive"}, {"smiles": "N#C/C(=C\\c1ccc(O)c(O)c1)C(=O)Nc1ccccc1", "Potency": "inactive"}, {"smiles": "O=C1O/C(=C/Br)CCC1c1cccc2ccccc12", "note": "(stereo not drawn)", "Potency": "inactive"}, {"smiles": "N[C@@H](Cc1cnc[nH]1)C(=O)O", "Potency": "inactive"}, {"smiles": "COC(=O)c1c(C)[nH]c(C)c1C(=O)c1ccccc1Cc1ccccc1", "Potency": "inactive"}, {"smiles": "CCCCCC(O)CCCC(=O)O", "note": "(stereo not drawn)", "Potency": "inactive"}, {"smiles": "N=C(N)c1ccccc1", "Potency": "inactive"}, {"smiles": "CCCCC/C=C\\CC(O)/C=C/c1cccc(CC(O)CCCCO)n1", "note": "(stereo not drawn)", "Potency": "inactive"}, {"smiles": "OC[C@H]1O[C@@H](n2cnc3cncnc32)[C@H](O)[C@@H]1O", "Potency": "inactive"}, {"smiles": "N[C@@H](CCCC(=O)O)C(=O)O", "Potency": "inactive"}, {"smiles": "CSC(N)=NCCC[C@H](N)C(=O)O", "Potency": "inactive"}, {"smiles": "O=C(O)CC1CCCc2ccccc2C1O", "note": "(stereo not drawn)", "Potency": "inactive"}, {"smiles": "Nc1ccc(CCNc2ncnc3c2ncn3C2OC(CO)C(O)C2O)cc1", "note": "(stereo not drawn)", "Potency": "inactive"}, {"smiles": "NC(N)=NC(N)=Nc1cccc(Cl)c1", "Potency": "inactive"}, {"smiles": "CCCCS(=N)(=O)CC[C@H](N)C(=O)O", "note": "(stereo partly drawn)", "Potency": "inactive"}, {"smiles": "CCCN(CCc1ccccc1)C1CCc2c(O)cccc2C1", "note": "(stereo not drawn)", "Potency": "inactive"}, {"smiles": "CN1C2CCC1CC(OC(=O)C(O)c1ccccc1)C2", "note": "(stereo not drawn)", "Potency": "inactive"}, {"smiles": "CN1CCC[C@H]1c1cccnc1", "Potency": "inactive"}, {"smiles": "NC(CCCP(=O)(O)O)C(=O)O", "note": "(stereo not drawn)", "Potency": "inactive"}, {"smiles": "NC1(C(=O)O)CCc2cc(C(=O)O)ccc21", "note": "(stereo not drawn)", "Potency": "inactive"}, {"smiles": "C[C@@H](NCCc1ccc(O)cc1)[C@@H](O)c1ccc(O)cc1", "Potency": "inactive"}, {"smiles": "CCCc1c(-c2ccc(O)cc2)nn(-c2ccc(O)cc2)c1-c1ccc(O)cc1", "Potency": "inactive"}, {"smiles": "CC1CCN=C(N)S1", "note": "(stereo not drawn)", "Potency": "inactive"}, {"smiles": "CCCCCCCCCCCCCCSCC(=O)O", "Potency": "inactive"}, {"smiles": "OCC1O[C@H](O)C(Cl)C(O)C1O", "note": "(stereo partly drawn)", "Potency": "inactive"}]}]}
